In PubChem BioAssay AID743144 (Broad Institute, 2013):
Entries with a potency or affinity are not part of this list. Records with an inconclusive call do not appear. Unmarked numbers belong to inactive results. How the calls were made is not given here.

Test: COV362 cell viability loss – plate reader, dry powder, SA12, cytotoxicity control for PAX8 inhibitor project, dose response (AID 743144)
Settings: COV362 ovarian cancer cells; series mostly up to 35 µM; activity change, negative = cytotoxicity: at the top concentration

SMILES	activity change, negative = cytotoxicity
O=C(CN1C(=O)c2ccccc2S1(=O)=O)c1ccccc1Cl	6.01% [at 50 µM]
C[C@H]1CN([C@@H](C)CO)C(=O)CCCn2nncc2CO[C@@H]1CN(C)C(=O)Nc1ccc(-c2cccs2)cc1	5.96%
C[C@H](CO)N1C[C@H](C)[C@@H](CN(C)Cc2ccc(-c3ccccc3)cc2)Oc2ccc(NC(=O)C3CC3)cc2CC1=O	25.9%
O=C1/C(=C/c2ccccc2)SC(=S)N1CC(=O)N1CCCCC1c1cccnc1 (stereo unspecified)	0.677% [at 50 µM]
O=C(CCS(=O)(=O)c1ccccc1)Nc1nc2ccc(F)cc2s1	-15.5% [at 50 µM]
C[C@H](CO)N1C[C@H](C)[C@H](CN(C)C(=O)Nc2ccc(-c3cccs3)cc2)OCc2cnnn2CCCC1=O	19.4%
N#C[C@@H]1[C@H](c2ccc(C#CC3CCCCC3)cc2)[C@H](CO)N1S(=O)(=O)c1ccccc1	-33.3%
COc1ccc(S(=O)(=O)Nc2ccc3c(c2)CC(=O)N([C@@H](C)CO)C[C@H](C)[C@@H](CN(C)Cc2ccc(C(F)(F)F)cc2)O3)cc1	-11.9%
N#C[C@H]1[C@@H](c2ccc(C3=CCCC3)cc2)[C@@H](CO)N1C(=O)NC1CCCCC1	9.28%
COc1ccc(S(=O)(=O)Nc2ccc3c(c2)CC(=O)N([C@@H](C)CO)C[C@@H](C)[C@@H](CN(C)Cc2ccc(-c4ccccc4)cc2)O3)cc1	13.2%
CC(=O)N1CCOc2ccc(S(=O)(=O)N3CCN(c4cccc(C(F)(F)F)c4)CC3)cc21	-15.3% [at 50 µM]
O=C1/C(=C/c2cccc(Br)c2)SC(=S)N1CCC(=O)N(CCO)c1ccccc1	-11.7% [at 50 µM]
C[C@H]1CN([C@@H](C)CO)C(=O)Cc2cc(NC(=O)NC3CCCCC3)ccc2O[C@@H]1CN(C)Cc1ccc(-c2ccccc2)cc1	21.3%
COc1ccccc1C#Cc1ccc([C@@H]2[C@@H](C#N)N(C(=O)C3CCCCC3)[C@H]2CO)cc1	-15.9%
O=S(=O)(Nc1cccc2cccnc12)c1ccccc1	-14.5% [at 12 µM]
O=C(Nc1ccc(OCC(F)(F)C(F)F)c(C(F)(F)F)c1)c1ccccc1O	-10.1% [at 50 µM]
N#C[C@@H]1[C@@H](c2ccc(-c3cccc(F)c3)cc2)[C@H](CO)N1C(=O)NC1CCCC1	4.43%
COc1cccc(C#Cc2ccc([C@@H]3[C@H](C#N)N(C(=O)c4ccccn4)[C@H]3CO)cc2)c1	-11%
COc1ccc(S(=O)(=O)N2CCCCN3[C@H](CO)[C@H](c4ccc(C#CC(C)C)cc4)[C@H]3C2)cc1	19.2% [at 16 µM]
N#C[C@@H]1[C@H](c2ccc(-c3ccccc3F)cc2)[C@@H](CO)N1C(=O)Cc1ccccc1	1.48%
C[C@H](CO)N1C[C@H](C)[C@@H](CN(C)Cc2ccc(C(F)(F)F)cc2)OCCCC[C@H](C)Oc2ccc(NS(=O)(=O)c3ccc(F)cc3)cc2C1=O	-16.1%
